Consider 106 compounds from ChEMBL document CHEMBL4513216, “Probing the Open Global Health Chemical Diversity Library for Multistage-Active Starting Points for Next-Generation Antimalarials” (ACS Infect Dis, 2020).

Out of some 69,000 compounds screened, about 8,600 (12%) showed an effect of 50% or more. The entries come from a sample that favours strong results as a whole.

The assay has as its system Plasmodium berghei. The assay can be described thus: Screen against P. berghei liver stage (PbLuc), transformed with Luciferase, at 10uM. The conditions noted are these: tested at 10 uM. It is filed as functional, HepG2.
As to `CC(C)CCC(=O)NCCc1ccn(-c2ccccc2)n1`, the INHIBITION worked out at 5.7%.
The value for `COc1ccccc1C(O)CNC(=O)Nc1cccnc1OC` (stereo unspecified) was -13.5%; that for `CN1CCCC1(CCCc1cccnc1)C(=O)NCc1nccn1C` (stereo unspecified) was 15.5%.
In the case of `Cc1cccc(S(=O)(=O)NCC(C)N2CCN(C)CC2)c1Cl` (stereo unspecified), the INHIBITION is reported as -38.2%.
`CC(CC#N)NC(=O)c1cc(Br)c2c(c1)OCCO2` (stereo unspecified): the INHIBITION came out at 12.7%.
For `CNc1cc(C2CN(Cc3coc(C)n3)CCO2)nc(C)n1` (stereo unspecified), the INHIBITION came to -3.31%.
As for `c1cnc(NC[C@@H]2CCC[C@@H]3CN(Cc4cc[nH]n4)C[C@@H]32)nc1`, the INHIBITION is listed as 1.81%.
On to `CCc1cnc(N2CCc3cc(C(=O)NC)c(N(C)C)nc3CC2)nc1`, for which the INHIBITION stood at 81%.
With `CC(C(=O)Nc1ccc(N2CCOCC2)nc1)n1cncn1` (stereo unspecified) the figure was 53%.
Regarding `COc1ccc(Cl)cc1CCNC(=O)NCc1cnn(C)c1C`, the INHIBITION came out at -9.35%.
On to `Cc1csc(CCNCc2cnc3c(c2)c(C)nn3C)n1`, for which the INHIBITION is -14.8%.
The value for `O=C(NCC1CC2(CO1)CN(c1nncs1)C2)C1CCC1` (stereo unspecified) was 1.36%.
`CC1N(c2cnn(C)c2)C(=O)COC12CCN(c1ccccn1)CC2` (stereo unspecified): the INHIBITION is recorded as 39.5%.
On to `O=C(c1ccnnc1)N1CC[C@@H](O)[C@@H]1Cc1ccccc1`, for which the INHIBITION is on record as -3.58%.
Take `CCc1cc(NC2CCN(CC(N)=O)CC2)nc(N2CCCCC2)n1`: the INHIBITION was determined as 51.5%.
The value for `Cc1cccc(C2CC(=O)Nc3c2c(=O)[nH]n3C(C)C)c1` (stereo unspecified) was 71.3%; that for `CC(CNCc1ccc(F)cc1)Oc1ccccn1` (stereo unspecified) was 13.8%; that for `Fc1ccc(-c2cnc(CN3CCOC(Cn4cccn4)C3)o2)cc1` (stereo unspecified) was -21.8%.
The value for `Cc1ccc(C(=O)N2CC[C@@H]3[C@H]2CCC(=O)N3CCN(C)C)cn1` was 79.2%.
For `Clc1ccc(C2NCCc3cc4c(cc32)OCCO4)cc1` (stereo unspecified), the INHIBITION was determined as 45.6%.
`COc1cc2nc(NCc3scnc3C)nc(N)c2cc1OC`: the INHIBITION is 45%.
`Cc1ncc(C(=O)N2CCCN(Cc3ccccc3F)CC2)c(O)n1`: the INHIBITION is recorded as 34.9%.
As for `CCN1CCC(CNC(=O)C2(c3cccc(C)c3)CCCCC2)CC1`, the INHIBITION was -3.2%.
With `O=C(CN1CCCCC1)N1CCC(c2cc(=O)n3c(n2)CCCCC3)C1` (stereo unspecified) the figure was -15.3%.
With `COc1ccc(C)cc1C(C(=O)O)N1CCN(Cc2ccccn2)CC1` (stereo unspecified) the figure was 26.7%.
`O=C(c1ccc(CN2CCCCC2)cc1)N1CCCC1c1cccs1` (stereo unspecified): the INHIBITION was 31%.
For the compound `CCC1=N[C@@]2(CC[C@@H]3CN(CC(=O)N(C)C)C[C@@H]32)C(=O)N1CC1CC1`, the INHIBITION turned out to be -3.95%.
On to `O=C([C@@H]1CCS(=O)(=O)[C@@H]2CN(c3ncccn3)C[C@@H]21)N1CCOCC1`, for which the INHIBITION amounted to 23.1%.
In the case of `Cc1ccc(NC2COC3(CCN(Cc4ccn(C)n4)CC3)C2)nn1` (stereo unspecified), the INHIBITION is reported as -4.99%.
With `CC(C)NC(=O)c1cc2c(nc1N(C)C)CCN(S(=O)(=O)C1CC1)CC2`, the INHIBITION is on record as -37.9%.
With `O=C(NCC1CC[C@@H]2[C@@H]1OCCN2Cc1cccs1)c1ccco1` (stereo partly specified) the figure was 12.1%; with `Cn1nnc2c1C(COCc1ccccn1)CN(Cc1ccoc1)C2` (stereo unspecified), 49.2%.
The value for `CC(C)C(C)N(C)Cc1nnc(-c2ccco2)o1` (stereo unspecified) was 66.9%; that for `Cc1nc(N2CCN(C(=O)c3ccco3)CC2)c2c(n1)c(C)nn2C` was 7.66%; that for `CCn1cc(NC(=O)NCC(O)COc2cccc(F)c2)cn1` (stereo unspecified) was 23.2%.
Regarding `Cc1noc(C(C)N2CCN(CC(=O)N3CCCC3)CC2)n1` (stereo unspecified), the INHIBITION came out at 8.99%.
Turning to `CS(=O)(=O)Nc1ccc2c(c1)NC(=O)CC2c1cnn2cccnc12` (stereo unspecified), the INHIBITION is reported as -27.5%.
For the compound `Cc1ccc(S(=O)(=O)N2C[C@H](C3CC3)[C@@H](N)C2)cc1F`, the INHIBITION is given as 22.5%.
`CCC(C)(C)N(C)CCOc1cccc(S(C)(=O)=O)c1`: the INHIBITION was 23.2%.
With `CCC1=N[C@@]2(CC[C@@H]3CN(CC(C)C)C[C@@H]32)C(=O)N1` the figure was 24.9%; with `CCN1CC2(CC1=O)CN(C(=O)N(C)C)CCN(S(C)(=O)=O)C2` (stereo unspecified), 31.9%; with `CC(C)NC(=O)N1CCC2(CC1)CC[C@@]1(C(=O)N(C)C)CN(C)C[C@@H]21`, 67.5%.
For the compound `COC1(CNC(=O)c2ccc(F)c(F)c2)CCSC1` (stereo unspecified), the INHIBITION was 29.6%.
For `Cc1nc(-c2noc3ccc(C(=O)NCCN(C)C)cc23)co1`, the INHIBITION is reported as 8.31%.
Turning to `OC1CCN(C2CCN(c3ccc(Cn4ccnc4)cn3)CC2)CC1`, the INHIBITION stood at 24.4%.
For `O=C([C@@H]1CCO[C@@H]2CCN(CC3CC3)C[C@H]21)N1CCCCO1`, the INHIBITION worked out at 61.5%.
With `CC(C)CO[C@@H]1CC[C@H]2[C@H]1OCCN2S(=O)(=O)C1CC1` the figure was 28.3%.
For the compound `Cn1nccc1C(=O)Nc1cc(C(F)(F)F)c[nH]c1=O`, the INHIBITION is 17.68%.
Turning to `CCc1nccn1-c1cccc(C2CCN(C(=O)COC)CC2)n1`, the INHIBITION is reported as 20.8%.
As to `N[C@H]1CN(C(=O)CCc2ccccn2)C[C@@H]1c1ccccc1`, the INHIBITION was 37.6%.
The value for `CCCn1ncc2c(C(=O)NC(C)Cn3cccn3)cc(C3CC3)nc21` (stereo unspecified) was -24.1%; that for `CC(C)(C)n1cc(CNC2CCN(C(=O)c3ccoc3)CC2)cn1` was 1.75%; that for `O=C(CN1CCN(c2nccs2)CC1)Nc1cccnc1` was -24.2%.
The value for `CCc1nc(CN(C)Cc2nnc(-c3cccs3)o2)cs1` was 7.81%.
For `CCOCC1CN(Cc2ccccn2)Cc2nn(CC3CC3)cc21` (stereo unspecified), the INHIBITION is reported as -2.17%.
With `Cc1nonc1CN(C)Cc1nc(-c2cccc(F)c2F)oc1C` the figure was 8.99%; with `CC(C)C(C)N(Cc1ccccn1)Cc1ccco1` (stereo unspecified), 16.3%; with `O=C(c1cscn1)N1CCO[C@H]2[C@@H](Oc3ccccn3)CC[C@@H]21`, 63.8%.
For `O=C(O)c1csc(S(=O)(=O)N2CCCc3ccc(F)cc32)c1`, the INHIBITION came out at -9.67%.
Turning to `CCn1cc(NC(=O)c2c(C)nn(C)c2C)c(C(N)=O)n1`, the INHIBITION stood at 27.4%.
`COCCN(Cc1cccc(C#N)c1)Cc1nc(C)no1`: the INHIBITION is 41.2%.
In the case of `CN(C)C(=O)c1n[nH]c2c1CN(Cc1ccccn1)CC2`, the INHIBITION is reported as -27%.
Turning to `Cc1cc(NC(=O)CN2CCCC2c2noc(C)n2)n(C)n1` (stereo unspecified), the INHIBITION is given as -25.8%.
For the compound `CN(C)CC(=O)N1CCC2(CC1)CN(Cc1ccccc1)C2`, the INHIBITION was found to be 33.4%.
With `CCCc1nc(NCCCOC)c2c(n1)c(C)nn2CC` the figure was 29.18%.
Turning to `COc1ccccc1C(=O)NC(C)CC(=O)O` (stereo unspecified), the INHIBITION is given as 51.3%.
In the case of `FC(F)(F)Oc1ccc(-c2noc([C@@H]3Cc4nc[nH]c4CN3)n2)cc1`, the INHIBITION is listed as 64.8%.
In the case of `CC(=O)N1CCN(CCNS(=O)(=O)c2cc(F)cc(F)c2)CC1`, the INHIBITION is given as 26.4%.
Regarding `CN1N=C(C(=O)N(Cc2ccco2)C2CC2)CCC1=O`, the INHIBITION turned out to be 19%.
The value for `CC1CCN(CCNC(=O)Nc2ccc(F)cc2Cl)CC1` was 56.4%.
With `COc1cc(N2C[C@H]3OCC[C@H]3[C@H](C(=O)N3CCCC3)C2)ncn1` the figure was 30.3%; with `COCC(=O)N1CCC(c2csc(NC(C)=O)n2)CC1`, 17.1%.
For `CC(C)(C)c1nnc(CNc2cc(F)ccc2OCC2CCCO2)o1` (stereo unspecified), the INHIBITION is 35.5%.
Take `Cc1ccccc1-c1noc(CN2CCC(N3CCNC3=O)CC2)n1`: the INHIBITION is given as 88.2%.
For the compound `Cn1nnc2c(sc3nc(N4CCOCC4)c4c(c32)CCC4)c1=O`, the INHIBITION is 13.8%.
Regarding `Cc1cc(C)n(C2CCCN(C(=O)Cc3cn4ccsc4n3)C2)n1` (stereo unspecified), the INHIBITION is on record as -15.52%.
As for `CNC(=O)[C@@H](C1CC1)N1CCC[C@H]1C(=O)NCC(C)C`, the INHIBITION is recorded as -19.6%.
Take `COc1cccc(CN2CC[C@H]3[C@@H](C2)[C@H](c2ccsc2)CN3C(C)=O)c1`: the INHIBITION is listed as 61.9%.
As to `Nc1nc2c(c(NCc3ccncc3)n1)CCCC2`, the INHIBITION is -68.2%.
Turning to `COCCCN1CCCC(c2nccn2CC2CCC2)C1` (stereo unspecified), the INHIBITION stood at 42.8%.
On to `Cc1c(CN2CCCC2(C)C(=O)NC2CCCC2)cnn1C` (stereo unspecified), for which the INHIBITION amounted to 1.62%.
For `O=C([C@@H]1CCO[C@@H]2CCN(CCc3ccccc3)C[C@@H]21)N1CCCC1`, the INHIBITION is reported as -101%.
Take `C=C(C)C(=O)N1CCC(C(=O)c2cc(C)cnc2N)CC1`: the INHIBITION is 68.8%.
On to `COc1ncccc1CN1Cc2nccn2CC(CN2CCCC2)C1` (stereo unspecified), for which the INHIBITION was found to be 72%.
Regarding `Cc1noc([C@H]2CC[C@@H]3[C@@H](CCN3S(C)(=O)=O)O2)n1`, the INHIBITION came to 7.12%.
With `COc1ncc(-c2c(C#N)c(N)nc3c2CCc2[nH]ccc2-3)cn1` the figure was 39.05%.
On to `Cc1c(Cl)cccc1NC(=O)N1CCN(Cc2ccccn2)CC1`, for which the INHIBITION came to 64.3%.
For the compound `COC(=O)CCCNC(=O)N1CCc2c(F)ccc(F)c2C1`, the INHIBITION is 28.7%.
The value for `Cc1noc(C(C)N2CCN(Cc3noc(C4CC4)n3)CC2)n1` (stereo unspecified) was 37.4%; that for `CN(Cc1cccc(-n2cccn2)c1)C(=O)c1cccc(N(C)C)c1` was 22.1%; that for `Cc1ccc(C)c(-n2cc(CN3CCOCC3)c(-c3ccccc3)n2)c1` was 33.4%.
In the case of `COc1ccc(CNC(=O)N2CCc3sccc3C2)cc1O`, the INHIBITION is given as -45%.
On to `CN1CCN(C(=O)NCCc2ccc(F)cc2)[C@H]2CS(=O)(=O)C[C@H]21`, for which the INHIBITION worked out at 52.2%.
`Cc1nn(CCNC(=O)c2cc(C3CC3)[nH]n2)c(C)c1Cl`: the INHIBITION is -28%.
Consider `CCCn1nccc1NC(=O)CN1CCCC1c1c(C)nn(C)c1C` (stereo unspecified), for which the INHIBITION was found to be 34.1%.
Take `COc1cc(N2C[C@@H]3COC[C@@H](Cc4nnc(C)o4)[C@@H]3C2)ncn1`: the INHIBITION came out at 50.3%.
With `O=C(Cc1cccs1)N1C[C@H]2CN(CC3CCCO3)CC[C@H]2C1` (stereo partly specified) the figure was 30.3%.
`CC(C)n1nc(CN2CCCC2=O)c2c1CN(C(=O)c1ccc[nH]1)C2`: the INHIBITION is recorded as 7.67%.
`COCC(=O)NCCSCCOc1cccc(Br)c1`: the INHIBITION turned out to be 18%.
In the case of `O=C(NC1CC1)c1ccnc(-c2cc(NCCO)nc3[nH]ccc23)c1`, the INHIBITION is on record as -20.1%.
The value for `Cn1cc(CNC2CC3(CCN(S(C)(=O)=O)CC3)c3ccccc32)cn1` (stereo unspecified) was 44.8%.
Consider `CCOc1ccc(S(=O)(=O)N(CCOC)Cc2ccncc2)cc1F`, for which the INHIBITION is listed as 58.8%.
In the case of `CN(Cc1ccccc1)CC1(O)CCCN(CCC2CCCCC2)C1=O` (stereo unspecified), the INHIBITION was determined as 63.7%.
With `CCOc1ccc(C2CCCN2C(=O)NCCn2ccnc2)cc1` (stereo unspecified) the figure was 8.85%; with `Cc1nc(NC(=O)C(C)N(C)Cc2ccc3c(c2)OCO3)sc1C` (stereo unspecified), 46.3%; with `CCc1cc(CNC(=O)Nc2cc(F)cc(N3CCCC3)c2)on1`, 38.3%.
